LmPK inh = qHTS Assay for Inhibitors of Leishmania Mexicana Pyruvate Kinase (LmPK). purified LmPK, Kinase-Glo ATP luminescence, 1 h. 0.37% of 290,000 active. Potency, µM (titrated, usually from 57.5 µM), inactives show top-dose activity change, negative = inhibition, usual class: inhibitors. Q27686; further: potency means the concentration at half of the fitted maximal effect; on the % scale 0 is the no-effect control and ±100 the full control effect
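Screened at intermediate enzyme activity to detect both inhibitors and activators: LmPK at 0.1 nM, with a 0.5 nM enzyme column as activation reference. PEP 0.5 mM, ADP 0.1 mM; ATP detected by luminescence after 1 h.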
Shiga toxin inh = A qHTS for Small Molecule Inhibitors of Shiga Toxin; Vero cells, Shiga toxin protein synthesis inhibition reporter; inhibition, % at 38.7 µM; 9.2% of 290,000 active; AID 2315, 2010; in the data active means inhibition mostly above about 28%, no sharp cut-off; inactive means mostly below about 43%; further: 0% is about no effect
TbPYK inhibitor = qHTS of Trypanosoma Brucei Inhibitors; pyruvate kinase (Trypanosoma brucei), Q57TT1; TbPYK enzyme, Kinase-Glo Plus ATP luminescence, 45 min; Potency, µM (highest dose often 76.8 µM), without a hit: at the top dose activity, negative = inhibition, hits mostly inhibitors; 0.12% of 410,000 active; AID 624173, 2012; further: potency means the concentration at half of the fitted maximal effect; on the % scale 0 is the no-effect control and ±100 the full control effect; nearly all actives have a fitted effect of over 50% in size
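Glycolytic pyruvate kinase of T. brucei was incubated with substrate, test compound and 130 uM ADP for 45 minutes at room temperature. Luminescent Kinase-Glo Plus signal was measured after 10 minutes.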
Cycloheximide cs = Cycloheximide Counterscreen for Small Molecule Inhibitors of Shiga Toxin. cell reporter, cycloheximide protein synthesis inhibition counterscreen. 12% of 300,000 active. AID 2314, 2010. max response, %; in the data active means max response mostly above about 13%, no sharp cut-off; inactive means mostly below about 14%; further: read at 38.3 µM for the half of the compounds with a filed dose; 0% is about no effect
RE007 growth inh = qHTS Assay for Inhibitors of the HIV-1 protein Vpr | S. pombe RE007 Vpr strain, BacTiter-Glo ATP luminescence, 24 h | Potency, µM (highest dose often 92.2 µM), inactives show at the highest dose activity change, negative = less growth, most hits filed as inhibitors | 0.21% of 360,000 active | AID 651644, 2012; active means well fitted falling curve with a large enough effect; inconclusive means small, poorly fitted or top-dose-only effect; inactive means no such curve, though single readings can be large or run the other way; further: potency means the concentration at half of the fitted maximal effect; on the % scale 0 is the no-effect control and ±100 the full control effect; nearly all actives have a fitted effect of over 50% in size
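Fission yeast RE007 carrying one integrated HIV-1 vpr copy, seeded at OD 0.01 in PMG+AL medium with 23 nL pinned compound. Grown 24 h at 30 degrees; viability read by BacTiter-Glo luminescence after 5 min.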
FBPA Giardia inh = qHTS Assay for Inhibitors of Fructose-1,6-bisphosphate Aldolase from Giardia Lamblia; 0.71% of 290,000 active; Potency, µM (highest dose often 59.6 µM), for the others: at the top dose activity, negative = inhibition, hits mostly inhibitors; AID 2451, 2010; purified Giardia FBPA; further: potency means the concentration at half of the fitted maximal effect; on the % scale 0 is the no-effect control and ±100 the full control effect; nearly all actives have a fitted effect of over 55% in size
Target sequence (A8B2U2 whole entry, looked up): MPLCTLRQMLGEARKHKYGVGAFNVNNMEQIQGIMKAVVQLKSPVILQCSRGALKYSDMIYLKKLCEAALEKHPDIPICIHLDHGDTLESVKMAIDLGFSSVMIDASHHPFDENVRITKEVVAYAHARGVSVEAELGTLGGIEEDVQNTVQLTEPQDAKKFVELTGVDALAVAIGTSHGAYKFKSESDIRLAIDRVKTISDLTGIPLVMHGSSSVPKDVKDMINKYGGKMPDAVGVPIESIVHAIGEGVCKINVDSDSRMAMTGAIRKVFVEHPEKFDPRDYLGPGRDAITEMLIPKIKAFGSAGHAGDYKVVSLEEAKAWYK
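40 nM FBPA preincubated 10 min at RT with compound (up to 57.5 uM final), then substrate plus GAPDH/TPI/NAD/arsenate coupling and diaphorase/resazurin added. Fluorescence read after 20 min at RT, 525/598 nm.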
* hit, by the source's call; ? = inconclusive; / = no result given; + = active, no number; [ ] = remark or other dose. The entries come from a sample that favours hits as a whole. Unless noted, the call rests on the fitted dose curve; in most records, active means well fitted curve in the direction sought with a large enough effect; inconclusive means small, poorly fitted or top-dose-only effect, or another doubt; inactive means no such curve, though single readings can be large; an effect the other way counts as inactive or inconclusive.

SMILES	LmPK inh	Shiga toxin inh	TbPYK inhibitor	Cycloheximide cs	RE007 growth inh	FBPA Giardia inh
CC(=O)Nc1cccc(NC(=O)Cc2nc(-c3ccccc3)sc2-c2ccc(C)cc2)c1	-3.0%	130.5*	-1.0%	20.4*	-1.6%	-7.4%
CN1CCN(C(=O)C(=O)Nc2c3c(nn2-c2ccc(F)cc2)CSC3)CC1	/	/	-2.4%	/	/	/
Cc1ccc(C(=O)Nc2cnc3ccccn3c2=O)cc1	-14.7%	102.9*	1.5%	40.8*	6.1%	-2.0%
O=C(NCCc1ccccc1)Nc1ccc2c(c1)OCO2	-10.3%	155.7*	-1.4%	61.2*	8.7%	-0.1%
CN(C)CCCN(C(=O)c1ccco1)c1nc(-c2ccc(Cl)cc2)cs1	-7.6%	-5.6	-2.3%	-7.0	2.2%	-6.0%
COc1ccc(/C=C/C(=O)Nc2ccccc2C(F)(F)F)cc1OC	1.1%	-26.0	0.4%	-3.6	2.8%	0.0%
C=CCOc1ccccc1CNc1cccc(F)c1	-7.7%	-9.2	18.9%	-1.0	15.2%	-10.9%
CCCc1cc(C(=O)Cc2nc3ccccc3s2)c(O)cc1O	-2.7%	24.2	-12.9%	11.7	1.0%	/
Cc1ccccc1N1C(=O)c2ccccc2N2C(=O)c3ccccc3C12 (stereo not drawn)	7.3%	-13.9	-2.3%	2.2	-6.4%	12.8%
CCOc1cc(C2NN=C(c3ccc(C)cc3)S2)ccc1O (stereo not drawn)	1.9%	94.1*	-14.9%	30.0*	-18.4%	-17.4%
CC(=O)CSc1ncnc2c1cnn2-c1ccccc1	23.1%	90.9*	-13.1%	36.2*	-16.0%	5.5%
COc1ccc(C(=O)O/N=C(\N)Cc2ccc(Cl)cc2)cc1OC	1.6%	22.6	-7.0%	9.7	?	4.0%
NC(=O)c1cc(-c2csc(NCCc3ccccc3)n2)ccc1O	-0.8%	18.3	-5.5%	-5.3	-13.9%	-10.0%
COC1=C/C(=C/c2c(O)c(C#N)c3ccccn23)C=CC1=O	?	72.9*	?	56.0*	-22.1%	?
COc1cccc(NC(=O)C(=S)NC2CCCCC2)c1	-17.4%	105.8*	-1.8%	50.5*	-23.0%	-3.6%
CCCN1CCC(=O)N(CCSc2ccccc2)CC1	0.7%	44.4*	-13.4%	40.3*	11.1%	-4.3%
CCCCCCCCOC(=O)c1ccc(N)cc1	6.8%	8.8	-2.4%	9.4	28.2µM*	0.6%
C/C(=N/NC(=O)Cc1ccccc1)c1ccc(C)s1	3.5%	-27.9	3.2%	25.4*	-16.3%	0.8%
CCc1cccc2c(C(=S)N3CCCC3)c[nH]c12	2.2%	19.6	0.7%	14.8*	6.7%	-4.9%
CN(C)C(=O)Oc1ccc(OCc2nc3ccccc3[nH]2)cc1	7.08µM*	34.7*	?	23.6*	?	3.3%
COc1ccc(C2=N[C@H](c3ccccc3)CO2)cc1	/	+	/	37.4	/	0.0%[89.2 µM]
CC1OC(Oc2c(-c3cc(O)c(O)c(O)c3)oc3cc(O)cc(O)c3c2=O)C(O)C(O)C1O (stereo not drawn)	9.5%	-7.4	-23.5%	1.2	-2.2%	9.98µM*
Cc1nc2cnc(N3CCOCC3)nc2n(CCc2ccccc2)c1=O	/	/	/	/	/	9.7%
COc1cc(C(C#N)N2CCC(c3ccccc3)=N2)ccc1O (stereo not drawn)	-1.0%	90.7*	-7.7%	24.8*	-22.9%	-6.5%
O=[N+]([O-])c1cccc2c(N3CCCC3)ccnc12	-1.6%	29.1	-5.7%	20.8*	-11.8%	-8.2%
SMILES	LmPK inh	Shiga toxin inh	TbPYK inhibitor	Cycloheximide cs	RE007 growth inh	FBPA Giardia inh
COCCn1c(=O)c(-c2cc(F)cc(F)c2)nc2cnc(OC)nc21	/	/	-4.9%	/	/	-6.8%
Clc1ccsc1-c1ccnc(-n2cccc2)n1	1.1%	52.0*	8.2%	22.2*	2.7%	0.5%
Nc1nc2c(s1)COc1ccccc1-2	4.0%	42.5	-17.5%	13.7*	-20.4%	-6.9%
CCC(C)n1c(=N)c(C(=O)NCc2ccccc2)cc2c(=O)n3cc(C)ccc3nc21 (stereo not drawn)	/	/	-5.7%	/	/	/
Cn1c(CNc2ccc(F)cc2)nc2ccccc21	?	71.4*	-5.4%	34.3*	-9.2%	12.5%
COc1cc2c(cc1OC)CN(c1ccc(F)cc1[N+](=O)[O-])CC2	-5.1%	71.7*	-1.2%	30.2*	6.0%	-6.3%
COc1ccc(-c2cc(=NCCCCCC(=O)O)c3cc(C)ccc3o2)cc1	1.2%[11.5 µM]	5.4	-1.9%	11.6	-7.9%	-0.2%
O=C1C(Cl)=C(NC2CCc3ccccc32)C(=O)c2ncccc21 (stereo not drawn)	/	/	/	/	/	-27.4%
CCCCOc1ccc(C(=O)Nc2ccc(OCC(=O)N3CCOCC3)cc2)cc1	2.3%	51.2*	0.5%	25.7*	7.0%	-3.1%
COc1ccc(OC)c(-n2c(-c3ccccc3)n[nH]c2=S)c1	2.24µM*	-7.8	11.2µM*	-1.3	-6.4%	-8.9%
COc1cc(/C=N\n2nnnc2N)ccc1OCc1ccc(F)cc1	0.5%	-5.3	3.7%	33.0	-12.1%	0.5%
CC(C)Oc1ccc(C(=O)Nc2ccc(NC(=O)c3ccco3)c(Cl)c2)cc1	-2.1%	49.9*	6.9%	39.6*	-6.3%	/
Cc1cccc(C(=O)Nc2ccc(OCc3cc(=O)n4ccsc4n3)cc2)c1	/	/	-9.0%	/	/	/
CCOC(=O)NNc1ccc(C(F)(F)F)cn1	-2.5%	-0.8	-3.9%	-1.2	-2.4%	0.6%
CN(C)c1ccc(CN(CC2CCCO2)C(=O)COc2ccc(Cl)cc2)cc1 (stereo not drawn)	/	/	-19.2%	/	/	/
CN(Cc1nc(-c2ccccn2)no1)S(=O)(=O)c1ccc(Br)cc1	-0.1%	11.5	-11.8%	2.7	8.3%	3.2%
COc1cc(/C=C(\C#N)C(=O)N2CCOCC2)ccc1OCc1ccccc1	8.3%	40.1	-3.0%	3.1	26.8%	-0.5%
Cc1cccc(C(=O)N/N=C/c2ccoc2)c1	-9.1%	77.7*	0.4%	36.2*	3.4%	-9.3%
CCOC(=O)c1c(C)[nH]c(CCC(=O)Nc2ccc(C)c(F)c2)c1C	/	/	1.4%	/	/	/
CCOc1ccc(NC(=O)CSc2oc(-c3ccco3)nc2S(=O)(=O)c2ccccc2)cc1	/	/	0.9%	/	/	/
Cn1ncc2c(Nc3cccc(F)c3)ncnc21	/	/	5.2%	/	/	/
CCOc1cc(/C=N/O)ccc1OCc1ccc([N+](=O)[O-])cc1	0.4%	37.4*	-13.6%	9.1	-19.8%	?
Cc1nc2cc(NC(=O)c3ccc(Cl)cc3)ccc2n1C	1.0%	/	-3.8%	26.4*	-26.0%	-2.5%
C/C(N)=C(/C#N)C(=O)CSc1nnc(Cc2ccccc2F)n1N	6.3%	-5.6	0.6%	0.9	7.4%	-1.0%
COc1ccc(NC(=O)C2CCC(CNS(=O)(=O)c3cccc4nsnc34)CC2)cc1OC (stereo not drawn)	/	/	2.4%	/	/	/
CCN(CC)c1ccc(NC(=O)COc2ccccc2C)cc1S(=O)(=O)Nc1ccccc1OC	1.4%	-13.8	?	-1.0	-18.3%	-2.1%
COC1C=CC23c4cc5c(cc4CN(CC2O)C3C1)OCO5 (stereo not drawn)	/	/	/	/	/	-21.1%
